Laboratory results from PubChem BioAssay.
Records with an inconclusive call do not appear. Calls of active or inactive are those of the source. Unless noted, how the calls were made is not given here.

Experiments:
[1] = yeast TOR pathway RPL19A-GFP modulators, primary screen, cell-based, S. cerevisiae, multiplex flow cytometry (AID 1862; in the data active means percent of DMSO control GFP below about 86%;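 further: lower values mimic rapamycin by blocking the RPL19A rise seen in DMSO cells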); conditions: S. cerevisiae RPL19A-GFP strain, flow cytometry fluorescence, 3 h; at 10 µM; stronger effect = lower value
[2] = modulators of MEP2-GFP levels in yeast, primary screen, S. cerevisiae, multiplex flow cytometry (AID 1867;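 active means GFP response, as percent of the DMSO control, above the screen-wide mean plus 3 SD, about 139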;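 further: median GFP channel fluorescence of barcode-gated MEP2-GFP cells measured by flow cytometry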); conditions: S. cerevisiae MEP2-GFP strain, 3 h, at 10 µM, stronger effect = higher value
[3] = modulators of CIT2-GFP expression in yeast, primary screen, S. cerevisiae, GFP fusion, multiplex flow cytometry (AID 1870;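 active means percent response above a set limit, the screen-wide mean plus 3 SD, cut at about 130% in these data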;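 further: barcoded CIT2-GFP strain pooled with four other GFP strains with rapamycin as positive control; median GFP fluorescence per well over plate mean of DMSO wells so 100% = DMSO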); conditions: 3 h, at 10 µM, stronger effect = higher value
[4] = modulators of LAP4-GFP expression in yeast, primary screen, S. cerevisiae, multiplex flow cytometry (AID 1873;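 active means GFP signal, as percent of the solvent control, above the screen mean plus 3 SD, about 149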); conditions: 3 h, at 10 µM, stronger effect = higher value
[5] = inhibitors of CD8+ T cell-vesicle binding, pilot screen, LFA-1/ICAM-1 modulator project, MLPCN validation set, flow cytometry (AID 2523;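 active means response below a set limit, under 55% cells CD8-positive and vesicle-bound, and CD8 cells' 90th-percentile brightness under 279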;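 on vesicle binding response: mean PE anti-B7-1 fluorescence of CD8+ cells relative to row control; 100% = QL9-loaded vesicles with DMSO vehicle in the same plate row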); conditions: 2C mouse CD8+ T cells, at 7 µM, stronger effect = lower value; double positive events: measured here: CD8+/vesicle+ event percentage
[6] = molecular target: Integrin beta-1 (Homo sapiens) + Integrin alpha-4 (Homo sapiens) (UniProt P13612+P05556); assay: inhibition of HUTS-21 binding to VLA-4, pilot screen, VLA-4 allosteric modulator project, U937 cells, HUTS-21 mAb, flow cytometry, validation set (AID 2674;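 active means inhibition above 50%, about 3 SD of the validation set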;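 further: antibody binding induced by the VLA-4 ligand LDV present at three times its Kd; 0% = LDV ligand with antibody and no compound and 100% = antibody without LDV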); conditions: HUTS-21 LIBS mAb binding, at 6.7 µM, stronger effect = higher value
[7] = superoxide lowering in aged yeast cells, pilot screen, validation compound set (AID 2706;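 active means superoxide response below 65% of plate, a cut near 3 SD across the whole screen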;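 further: yeast exposed to compound for one week at 30 degrees C before staining; 100% = mean of all compound wells on the same plate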); conditions: S. cerevisiae aging, superoxide DHE fluorescence; at 10 µM; stronger effect = lower value
[8] = molecular target: Beta-adrenergic receptor kinase 1 (Homo sapiens) (UniProt P25098); assay: GRK2 binders displacing RNA aptamer, biochemical, validation, human GRK2, bead flow cytometry (AID 488806;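 active means aptamer binding inhibition above 30%, about 3 SD of noise from non-fluorescent compounds; inactive means inhibition at or below 30%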); conditions: bead-bound GRK2, FAM-aptamer displacement, at 10 µM, stronger effect = higher value
[9] = molecular target: AP-2 complex subunit beta (Homo sapiens) (UniProt P63010); assay: inhibitors of arrestin peptide binding to AP2, pilot screen, biochemical, validation set, GST-AP2 beads, flow cytometry (AID 504541;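 active means inhibition above 54%, about 3 SD of non-fluorescent compounds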;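 further: AP2 carries R879A mutation and is captured from E. coli lysate; bead-bound FITC arrestin peptide fluorescence measuring arrestin peptide binding to AP2; 0% = DMSO wells and 100% = excess unlabeled arrestin peptide control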); conditions: FITC arrestin peptide, at 10 µM, stronger effect = higher value
[10] = yeast V-ATPase proton transport modulators, S. cerevisiae, pHLuorin, HTS validation (AID 504600; in the data active means response above about 15%;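 further: plate controls were DMSO for no effect and reference compound for full effect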); conditions: S. cerevisiae pHLuorin cytosolic pH, at 10 µM, stronger effect = higher value
[11] = tested on: anti-desmoglein-3 scFv antibody binding to human DSG3; assay: inhibitors of anti-DSG3 scFv binding to DSG3, pilot screen, biochemical, validation compound set, bead-based, flow cytometry (AID 588368;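 active means binding below the plate cutoff, the plate median minus 3 SD, with a reading above zero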;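 further: signal is the median channel fluorescence of bead-bound GFP antibody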); conditions: Protein G beads, DSG3-Fc, scFv-GFP binding, at 10 µM, stronger effect = lower value
[12] = inhibitors of fungal efflux pumps CDR1, CDR2, MDR1, pilot screen, validation compound set, multiplex, phenotypic (AID 588506;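 active means efflux inhibition above 0.42, the validation set average plus 4 SD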;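 further: Nile Red retained in cells so higher fluorescence means more efflux inhibition; 0 = negative control wells and 1 = enniatin B 25 µM full block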); conditions: S. cerevisiae pump-expressing triplex, Nile Red efflux flow cytometry; at 10 µM; stronger effect = higher value
[13] = molecular target: ATP-binding cassette sub-family B member 6 (Homo sapiens) (UniProt Q9NP58); assay: ABCB6 transporter inhibitors, pilot screen, K562-ABCB6 cells, flow cytometry, validation set (AID 588550;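 active means inhibition above the screen-wide mean plus 3 SD, about 51%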;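 further: 0% = DMSO wells and 100% = benzethonium chloride 70 µM positive control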); conditions: K562-ABCB6 porphyrin accumulation, 1 h, at 10 µM, stronger effect = higher value
[14] = promoters of myeloid differentiation in arrested cells, primary screen, cell-based, GFP/MAC1 double positive, flow cytometry, validation set (AID 588685;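 active means differentiation response of at least 50%, scaled between solvent and reference control, from cells with both markers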;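 further: compound exposure lasts four days before antibody staining and flow analysis; 0% = DMSO wells and 100% = 5 µM fulvestrant positive control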); conditions: ER-HoxA9 marrow cells, stronger effect = higher value
[15] = tested on: Botulinum neurotoxin type F light chain protease (Clostridium botulinum); assay: Botulinum neurotoxin type F light chain protease inhibition, multiplex microsphere flow cytometry, validation set (AID 588459); conditions: multiplex microsphere protease substrate cleavage assay, at 10 µM, stronger effect = higher value
[16] = molecular target: Botulinum neurotoxin type A (Clostridium botulinum) (UniProt P0DPI0); assay: BoNT/A light chain protease inhibitors, biochemical, multiplex microsphere flow cytometry, validation set (AID 588460); conditions: at 10 µM, stronger effect = higher value
[17] = molecular target: Lethal factor (Bacillus anthracis) (UniProt P15917); assay: Lethal factor protease inhibitors, Bacillus anthracis, multiplex microsphere cleavage assay, validation set (AID 588461); conditions: flow cytometry, at 10 µM, stronger effect = higher value
Chain of Lethal factor (Bacillus anthracis) (P15917 whole entry, looked up): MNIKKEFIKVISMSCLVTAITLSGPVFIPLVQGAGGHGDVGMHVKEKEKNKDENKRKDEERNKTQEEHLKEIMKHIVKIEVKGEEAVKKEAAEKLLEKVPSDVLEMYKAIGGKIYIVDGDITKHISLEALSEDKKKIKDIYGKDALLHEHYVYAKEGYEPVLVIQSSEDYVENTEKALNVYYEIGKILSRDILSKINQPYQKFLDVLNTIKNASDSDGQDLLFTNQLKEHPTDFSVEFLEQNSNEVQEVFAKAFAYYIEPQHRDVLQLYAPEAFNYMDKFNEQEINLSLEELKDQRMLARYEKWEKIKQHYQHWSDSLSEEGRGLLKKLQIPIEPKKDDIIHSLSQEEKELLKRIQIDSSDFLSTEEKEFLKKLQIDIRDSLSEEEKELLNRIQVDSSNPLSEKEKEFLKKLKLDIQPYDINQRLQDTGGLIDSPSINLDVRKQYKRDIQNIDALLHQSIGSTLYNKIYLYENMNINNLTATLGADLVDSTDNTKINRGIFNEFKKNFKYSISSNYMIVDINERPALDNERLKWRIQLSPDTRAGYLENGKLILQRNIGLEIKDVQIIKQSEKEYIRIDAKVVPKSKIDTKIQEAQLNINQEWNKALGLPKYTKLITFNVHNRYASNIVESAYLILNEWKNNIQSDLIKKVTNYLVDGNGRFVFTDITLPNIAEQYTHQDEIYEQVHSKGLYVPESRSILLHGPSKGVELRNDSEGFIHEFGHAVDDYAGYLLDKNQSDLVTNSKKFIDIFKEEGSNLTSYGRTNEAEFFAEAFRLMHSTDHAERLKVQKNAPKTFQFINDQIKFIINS

Chain of ATP-binding cassette sub-family B member 6 (Homo sapiens) (Q9NP58 whole entry, looked up): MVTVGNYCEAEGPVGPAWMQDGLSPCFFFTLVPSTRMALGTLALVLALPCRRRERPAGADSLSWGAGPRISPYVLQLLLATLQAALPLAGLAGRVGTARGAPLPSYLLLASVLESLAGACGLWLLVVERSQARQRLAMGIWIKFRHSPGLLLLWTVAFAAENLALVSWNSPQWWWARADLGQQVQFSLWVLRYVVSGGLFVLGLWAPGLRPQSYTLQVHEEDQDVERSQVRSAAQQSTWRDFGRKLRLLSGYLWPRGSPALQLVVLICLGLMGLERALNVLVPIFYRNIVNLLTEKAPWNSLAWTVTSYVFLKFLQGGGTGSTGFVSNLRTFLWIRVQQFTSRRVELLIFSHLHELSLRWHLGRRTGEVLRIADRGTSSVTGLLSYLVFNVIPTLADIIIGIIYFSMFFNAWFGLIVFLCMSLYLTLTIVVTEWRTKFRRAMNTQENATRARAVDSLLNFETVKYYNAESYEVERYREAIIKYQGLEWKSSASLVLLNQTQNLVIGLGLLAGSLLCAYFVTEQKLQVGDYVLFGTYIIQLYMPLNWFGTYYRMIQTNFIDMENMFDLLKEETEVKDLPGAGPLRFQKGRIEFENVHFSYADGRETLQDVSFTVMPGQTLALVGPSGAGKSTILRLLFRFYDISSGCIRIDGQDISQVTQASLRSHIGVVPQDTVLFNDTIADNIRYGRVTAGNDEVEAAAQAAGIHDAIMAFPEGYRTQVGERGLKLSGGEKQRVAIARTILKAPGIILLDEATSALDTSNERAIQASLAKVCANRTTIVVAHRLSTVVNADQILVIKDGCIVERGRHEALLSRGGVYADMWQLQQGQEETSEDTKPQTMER
Chain of AP-2 complex subunit beta (Homo sapiens) (P63010 whole entry, looked up, one chain of several): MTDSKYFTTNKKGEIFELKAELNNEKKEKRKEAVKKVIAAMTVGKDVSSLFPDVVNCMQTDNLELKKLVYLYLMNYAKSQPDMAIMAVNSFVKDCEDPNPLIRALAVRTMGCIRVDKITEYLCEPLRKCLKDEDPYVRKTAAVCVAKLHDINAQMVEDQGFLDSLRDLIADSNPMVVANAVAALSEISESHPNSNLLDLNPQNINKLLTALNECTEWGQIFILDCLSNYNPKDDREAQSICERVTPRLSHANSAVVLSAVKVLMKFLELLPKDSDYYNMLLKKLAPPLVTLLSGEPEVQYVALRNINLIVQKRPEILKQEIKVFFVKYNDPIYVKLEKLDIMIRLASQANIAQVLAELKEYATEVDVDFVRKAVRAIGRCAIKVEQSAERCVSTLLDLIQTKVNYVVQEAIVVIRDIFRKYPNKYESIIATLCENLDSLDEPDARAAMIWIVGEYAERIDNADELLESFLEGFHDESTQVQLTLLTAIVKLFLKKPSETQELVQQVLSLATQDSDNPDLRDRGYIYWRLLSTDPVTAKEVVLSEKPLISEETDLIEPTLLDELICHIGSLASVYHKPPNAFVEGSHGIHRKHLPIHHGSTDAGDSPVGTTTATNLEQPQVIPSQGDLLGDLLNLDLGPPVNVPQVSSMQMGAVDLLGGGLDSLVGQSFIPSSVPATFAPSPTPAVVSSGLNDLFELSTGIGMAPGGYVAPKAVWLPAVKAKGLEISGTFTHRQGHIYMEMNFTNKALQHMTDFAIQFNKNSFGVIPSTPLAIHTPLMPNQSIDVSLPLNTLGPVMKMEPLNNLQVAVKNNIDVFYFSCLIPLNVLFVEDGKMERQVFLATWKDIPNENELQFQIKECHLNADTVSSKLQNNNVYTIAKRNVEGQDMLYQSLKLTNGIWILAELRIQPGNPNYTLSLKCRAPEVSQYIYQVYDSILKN
Chain of Beta-adrenergic receptor kinase 1 (Homo sapiens) (P25098 whole entry, looked up): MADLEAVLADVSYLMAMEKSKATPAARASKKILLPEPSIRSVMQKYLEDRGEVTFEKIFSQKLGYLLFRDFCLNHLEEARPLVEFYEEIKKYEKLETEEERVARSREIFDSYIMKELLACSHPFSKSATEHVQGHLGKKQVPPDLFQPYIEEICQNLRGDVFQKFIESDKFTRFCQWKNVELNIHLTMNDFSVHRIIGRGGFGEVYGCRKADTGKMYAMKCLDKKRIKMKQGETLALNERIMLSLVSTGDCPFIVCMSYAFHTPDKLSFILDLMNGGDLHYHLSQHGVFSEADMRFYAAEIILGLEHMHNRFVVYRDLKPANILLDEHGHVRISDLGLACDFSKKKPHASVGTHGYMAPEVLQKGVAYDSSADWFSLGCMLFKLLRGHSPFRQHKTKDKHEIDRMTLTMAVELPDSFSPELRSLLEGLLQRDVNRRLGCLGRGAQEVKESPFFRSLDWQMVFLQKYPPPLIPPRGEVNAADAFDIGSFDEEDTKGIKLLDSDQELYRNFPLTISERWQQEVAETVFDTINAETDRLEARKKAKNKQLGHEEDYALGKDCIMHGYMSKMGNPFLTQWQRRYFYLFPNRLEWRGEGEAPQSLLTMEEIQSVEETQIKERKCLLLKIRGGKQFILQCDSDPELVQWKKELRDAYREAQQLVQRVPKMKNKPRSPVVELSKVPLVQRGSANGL
Chain of Botulinum neurotoxin type A (Clostridium botulinum) (P0DPI0 whole entry, looked up): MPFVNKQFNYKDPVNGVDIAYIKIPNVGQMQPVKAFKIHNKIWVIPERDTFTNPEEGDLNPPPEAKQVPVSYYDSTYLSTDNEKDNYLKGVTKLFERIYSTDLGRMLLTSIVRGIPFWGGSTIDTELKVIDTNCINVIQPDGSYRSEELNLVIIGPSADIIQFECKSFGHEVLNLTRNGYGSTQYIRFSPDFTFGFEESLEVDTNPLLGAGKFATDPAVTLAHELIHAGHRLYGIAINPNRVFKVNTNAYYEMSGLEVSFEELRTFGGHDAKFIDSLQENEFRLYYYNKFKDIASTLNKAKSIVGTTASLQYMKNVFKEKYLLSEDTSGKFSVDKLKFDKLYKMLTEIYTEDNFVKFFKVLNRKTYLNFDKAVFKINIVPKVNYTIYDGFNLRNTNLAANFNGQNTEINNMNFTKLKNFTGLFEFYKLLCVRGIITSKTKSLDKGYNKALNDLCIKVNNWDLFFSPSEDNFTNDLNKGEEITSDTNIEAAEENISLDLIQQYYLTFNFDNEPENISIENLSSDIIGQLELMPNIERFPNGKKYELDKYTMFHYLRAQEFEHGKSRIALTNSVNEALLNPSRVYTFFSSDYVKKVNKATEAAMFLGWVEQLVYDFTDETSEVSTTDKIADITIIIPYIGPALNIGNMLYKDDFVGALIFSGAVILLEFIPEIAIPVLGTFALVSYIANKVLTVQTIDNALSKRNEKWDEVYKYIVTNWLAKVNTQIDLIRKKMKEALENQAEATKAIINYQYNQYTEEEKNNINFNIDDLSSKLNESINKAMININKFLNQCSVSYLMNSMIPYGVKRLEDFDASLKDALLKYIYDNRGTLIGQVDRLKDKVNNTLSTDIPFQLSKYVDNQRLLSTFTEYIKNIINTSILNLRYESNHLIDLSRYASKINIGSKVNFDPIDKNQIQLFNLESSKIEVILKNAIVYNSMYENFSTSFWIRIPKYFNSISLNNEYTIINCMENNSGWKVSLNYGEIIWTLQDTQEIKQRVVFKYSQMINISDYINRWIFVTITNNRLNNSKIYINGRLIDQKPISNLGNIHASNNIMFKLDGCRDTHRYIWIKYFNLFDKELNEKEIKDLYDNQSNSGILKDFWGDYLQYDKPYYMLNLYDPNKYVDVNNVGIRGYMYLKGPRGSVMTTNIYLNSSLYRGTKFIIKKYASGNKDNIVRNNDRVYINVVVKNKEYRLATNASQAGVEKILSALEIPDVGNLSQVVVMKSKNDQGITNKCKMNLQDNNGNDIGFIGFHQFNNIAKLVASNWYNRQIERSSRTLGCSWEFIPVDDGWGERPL

S=C1NCCN1
65.7%: double positive events [5]
inactive: percent of DMSO control GFP [1] 99.1% | GFP response vs DMSO [2] 109% | percent response of DMSO control [3] 97.9% | GFP response vs DMSO [4] 102% | vesicle binding response [5] 186% | inhibition [6] 6.29% | superoxide response (% of plate) [7] 98.2% | aptamer binding inhibition [8] 3% | inhibition [9] 24.8% | response [10] -0.28% | binding (% of control) [11] 98% | inhibition [13] 14% | differentiation response [14] -0.2%
active: efflux inhibition (fraction of control) [12] 0.63

CC(C)(C)NCC(O)c1cc(Cl)c(N)c(Cl)c1 (stereo not drawn)
inactive: percent of DMSO control GFP [1] 104% | GFP response vs DMSO [2] 102% | percent response of DMSO control [3] 97.6% | GFP response vs DMSO [4] 99.1% | vesicle binding response [5] 138% | inhibition [6] -21.2% | superoxide response (% of plate) [7] 94.5% | aptamer binding inhibition [8] -1% | inhibition [9] -12.6% | response [10] 1.54% | binding (% of control) [11] 112% | inhibition [15] 2.9% | inhibition [16] 2.2% | inhibition [17] 6.8% | efflux inhibition (fraction of control) [12] -0.28 | inhibition [13] 2% | differentiation response [14] 17.4%
60.7%: double positive events [5]

O=c1[nH]c2ccccc2n1CCCN1CCC(n2c(=O)[nH]c3cc(Cl)ccc32)CC1
inactive: percent of DMSO control GFP [1] 99.1% | GFP response vs DMSO [2] 109% | percent response of DMSO control [3] 91% | GFP response vs DMSO [4] 112% | vesicle binding response [5] 240% | inhibition [6] -4.52% | superoxide response (% of plate) [7] 114% | aptamer binding inhibition [8] 1% | inhibition [9] -6.83% | response [10] -0.17% | binding (% of control) [11] 101% | inhibition [16] 1.3% | inhibition [17] -2.2% | efflux inhibition (fraction of control) [12] -0.1 | inhibition [13] 2% | differentiation response [14] -34.4%
55.1%: double positive events [5]

C[C@H]1CCC[C@H](O)CCCCCc2cc(O)cc(O)c2C(=O)O1
inactive: percent of DMSO control GFP [1] 104% | GFP response vs DMSO [2] 94.8% | percent response of DMSO control [3] 106% | GFP response vs DMSO [4] 87.3% | vesicle binding response [5] 191% | inhibition [6] -7.7% | superoxide response (% of plate) [7] 106% | aptamer binding inhibition [8] -4% | inhibition [9] -16.7% | response [10] 3% | binding (% of control) [11] 106% | inhibition [15] 0.3% | inhibition [16] -0.8% | inhibition [17] -4.3% | efflux inhibition (fraction of control) [12] -0.28 | inhibition [13] 9% | differentiation response [14] -34.1%
52.7%: double positive events [5]

O=C1CC[C@@]2(O)[C@H]3Cc4ccc(O)c5c4[C@@]2(CCN3CC2CC2)[C@H]1O5
inactive: percent of DMSO control GFP [1] 98.3% | GFP response vs DMSO [2] 126% | percent response of DMSO control [3] 96.6% | GFP response vs DMSO [4] 84.7% | vesicle binding response [5] 207% | inhibition [6] 1.61% | superoxide response (% of plate) [7] 95.9% | aptamer binding inhibition [8] 2% | inhibition [9] -0.81% | response [10] 1.19% | binding (% of control) [11] 107% | efflux inhibition (fraction of control) [12] -0.02 | inhibition [13] 14% | differentiation response [14] -3.28%
63.4%: double positive events [5]

CCNC(=S)N(C)CCc1cc2c(c(OC)c1C=C1C(=O)N(C)C(=O)N(C)C1=O)OCO2
inactive: percent of DMSO control GFP [1] 98.1% | GFP response vs DMSO [2] 95.9% | percent response of DMSO control [3] 91% | GFP response vs DMSO [4] 96.4% | vesicle binding response [5] 168% | inhibition [6] 15.6% | superoxide response (% of plate) [7] 89.1% | aptamer binding inhibition [8] 4% | inhibition [9] 27.6% | response [10] -7.44% | binding (% of control) [11] 100% | inhibition [15] 1.8% | inhibition [16] 1.4% | inhibition [17] 1.3% | efflux inhibition (fraction of control) [12] -0.16 | inhibition [13] -16% | differentiation response [14] 6.26%
62.5%: double positive events [5]

Cc1cc(Cl)ccc1OCC(=O)O
inactive: percent of DMSO control GFP [1] 96.8% | GFP response vs DMSO [2] 93.8% | percent response of DMSO control [3] 109% | GFP response vs DMSO [4] 105% | vesicle binding response [5] 188% | inhibition [6] 7.22% | superoxide response (% of plate) [7] 108% | aptamer binding inhibition [8] -4% | inhibition [9] -8.4% | response [10] -14.2% | binding (% of control) [11] 111% | inhibition [15] -6.1% | inhibition [16] -0.1% | inhibition [17] 2.4% | efflux inhibition (fraction of control) [12] -0.35 | inhibition [13] 10% | differentiation response [14] -24.4%
60.3%: double positive events [5]

CN[C@H]1C[C@H]2O[C@@](C)([C@H]1OC)n1c3ccccc3c3c4c(c5c6ccccc6n2c5c31)C(=O)NC4
64%: double positive events [5]
inactive: percent of DMSO control GFP [1] 104% | GFP response vs DMSO [2] 105% | percent response of DMSO control [3] 107% | GFP response vs DMSO [4] 84.1% | vesicle binding response [5] 105% | inhibition [6] -86.6% | inhibition [9] 0.54% | response [10] 1.34% | inhibition [17] 6.2% | efflux inhibition (fraction of control) [12] 0.14 | inhibition [13] -76% | differentiation response [14] 12%

CC(=O)[C@H]1CC[C@H]2[C@@H]3CC[C@H]4C[C@H](O)CC[C@]4(C)[C@H]3C(=O)C[C@]12C
60.9%: double positive events [5]
inactive: percent of DMSO control GFP [1] 100% | GFP response vs DMSO [2] 97.9% | percent response of DMSO control [3] 92% | GFP response vs DMSO [4] 106% | vesicle binding response [5] 146% | inhibition [6] 6.29% | superoxide response (% of plate) [7] 110% | aptamer binding inhibition [8] 3% | inhibition [9] 42.5% | response [10] -11.1% | binding (% of control) [11] 99.5% | inhibition [15] 0.8% | inhibition [16] 2.5% | inhibition [17] -1.9% | efflux inhibition (fraction of control) [12] 0.14 | inhibition [13] 5% | differentiation response [14] 46.6%

C#CCN(C)C(C)Cc1ccccc1 (stereo not drawn)
inactive: percent of DMSO control GFP [1] 100% | GFP response vs DMSO [2] 108% | percent response of DMSO control [3] 104% | GFP response vs DMSO [4] 88.7% | vesicle binding response [5] 225% | inhibition [6] 1.62% | superoxide response (% of plate) [7] 97.6% | aptamer binding inhibition [8] 3% | inhibition [9] -6.88% | response [10] 3.03% | binding (% of control) [11] 97.2% | inhibition [15] -1% | inhibition [16] -0.6% | inhibition [17] 3.9% | efflux inhibition (fraction of control) [12] -0.1 | inhibition [13] -12% | differentiation response [14] 15.9%
62.5%: double positive events [5]
